# M1 PAM = human CHRM1 positive allosteric modulation; activation, % at 3 µM; CHO-K1 hM1, Fluo-8 calcium fluorescence, ACh EC20; 0% = ACh EC20, 100% = maximal ACh; AID 588819; 0.088% of 360,000 active; in the data active = activation above about 19%, passing the limit was not always enough
# Target sequence (P11229 whole entry, looked up): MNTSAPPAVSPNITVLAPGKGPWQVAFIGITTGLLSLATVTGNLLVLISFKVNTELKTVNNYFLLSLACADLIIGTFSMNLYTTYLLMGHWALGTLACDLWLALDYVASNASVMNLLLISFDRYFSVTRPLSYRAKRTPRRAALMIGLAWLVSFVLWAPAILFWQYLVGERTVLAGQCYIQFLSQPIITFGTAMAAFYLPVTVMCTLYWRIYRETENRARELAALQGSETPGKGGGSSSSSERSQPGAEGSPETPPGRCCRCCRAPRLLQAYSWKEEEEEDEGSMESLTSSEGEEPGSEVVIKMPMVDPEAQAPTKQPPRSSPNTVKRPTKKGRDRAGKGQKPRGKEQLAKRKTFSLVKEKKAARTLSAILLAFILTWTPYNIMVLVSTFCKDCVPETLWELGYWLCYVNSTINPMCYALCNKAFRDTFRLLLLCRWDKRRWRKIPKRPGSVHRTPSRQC
# CHRM1 agonist = agonists of human M1 muscarinic receptor; P11229; CHO-K1 hM1, Fluo-8 calcium fluorescence, agonist mode; 0% DMSO, 100% acetylcholine EC100; activation, % at 3 µM; 0.33% of 360,000 active;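 active = activation above the run's mean compound activation plus 3 SD, cut at about 16% in these data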;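 also: peak over basal fluorescence ratio within a 140 s kinetic read after compound addition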
# M1 antag = antagonists of human M1 muscarinic receptor; CHO-K1 hM1, Fluo-8 calcium fluorescence, ACh EC80 antagonist; inhibition, % at 3 µM; 1.3% of 360,000 active; AID 588852;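 active = percent inhibition above its own plate's cutoff, namely the mean of that plate's compound wells plus 3 SD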;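 also: peak over basal fluorescence ratio during 140 s after agonist addition; 0% = ACh EC80 plus DMSO and 100% = DMSO alone without agonist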
# CHO-K1 Ca PAM = M1 PAM counterscreen hit in parental CHO-K1 cells. ATP EC20, Fluo-8 calcium fluorescence; 0% at ATP EC20, 100% at ATP max. activation, % at 3 µM. AID 602247. 0.02% of 360,000 active;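 active = activation above the run cutoff, the mean activation of all test compounds plus 3 SD, cut at about 40% in these data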;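 also: peak over basal fluorescence ratio in a 140 s read after ATP addition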
# CHO-K1 Ca antag = nonselective inhibitor or artifact in parental CHO-K1 cells | ATP-induced calcium, Fluo-8 fluorescence | 0.6% of 360,000 active | inhibition, % at 3 µM | AID 602250;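 active = inhibition above a per-plate cutoff, the plate's mean sample inhibition plus 3 SD, cut at about 24% in these data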;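 also: 0% = DMSO plus EC80 ATP and 100% = DMSO alone without ATP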
# CHO-K1 Ca ag = counter-screen for M1 agonists: effect in parental CHO-K1 cells; Fluo-8 calcium fluorescence; scaled to maximal ATP response, vehicle zero; activation, % at 3 µM; AID 602248; 0.48% of 360,000 active; in the data active = activation above about 15%;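 also: untransfected CHO-K1 host cells lacking M1 receptor as counterscreen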
# The depositor's hits bear a star. Sampled rows, rich in hits. Any-hit rate of the full collection: about 2.3%.
SMILES,M1 PAM,CHRM1 agonist,M1 antag,CHO-K1 Ca PAM,CHO-K1 Ca antag,CHO-K1 Ca ag
COc1ccc(/C=C/C(=O)OCC(=O)NC2CCCC(C)C2C)cc1S(=O)(=O)N1CCOCC1 (stereo not drawn),10,-2,-10,16,-10,2
Cc1cc(-c2nnc(SCC(=O)Nc3ccc(Br)cc3F)n2N)n[nH]1,2,-1,-3,-2,-16,0
OC1(c2cccc(C(F)(F)F)c2)CCN(c2ncnc3c2[nH]c2ccccc23)CC1,-1,-1,15,-2,25*,0
O=C(O)/C=C/C(=O)OC1CC2CCC1C2 (stereo not drawn),6,-2,-13,14,-13,0
COc1cccc(-c2c(C(=O)N/N=C/c3cccs3)nnn2-c2nonc2N)c1,8,44*,-9,19,-19,32*
CC(Sc1ccccc1)C(=O)NCC(c1ccco1)N1CCCCC1 (stereo not drawn),-6,-8,4,-2,-12,1
CC[n+]1c(-c2ccc(C)cc2)csc1Nc1c(C)n(C)n(-c2ccccc2)c1=O,-26,-8,35*,10,-1,2
Cc1cc(C)n(CC(=O)NNC(=O)c2ccc(S(C)(=O)=O)cc2)n1,5,0,-8,-6,1,0
CC(C)N1CCCC(C)(C(=O)Nc2cccc(Oc3ccccc3)c2)C1 (stereo not drawn),-20,-10,36*,14,-14,0
CC(=O)c1ccc2c3c(cccc13)C(=O)N(c1c(C)nn(C)c1C)C2=O,2,2,-13,12,-3,2
Cc1ccc(Sc2ccc(NC(=O)CCN3C(=O)NC4(CCCC4)C3=O)cc2)c(C)c1,-14,-5,35*,16,3,4
Cc1sc(NC(=O)C2C3C=CC(C3)C2C(=O)O)c(C(N)=O)c1-c1ccc(C(C)C)cc1 (stereo not drawn),6,6,1,-11,2,0
CCCC(=O)Nc1ccc(C(=O)N2CCCC2)cc1,9,-1,-6,-5,24*,0
CCc1nc2ccc(C(=O)N3CCN(C)CC3)cn2c1N(C)CCCc1ccccc1,-30,-8,33*,14,-14,2
C#CC(=O)CC1(CN(Cc2ccccc2)C(=O)OC(C)(C)C)CCCCC1,-33,-14,34*,-12,-3,0
CCOc1cc(C(=O)N2CCC(CC3CC(c4ccc(Cl)cc4)=NO3)(C(=O)NCC3CCCCC3)CC2)cc(OCC)c1OCC (stereo not drawn),1,-6,-2,17,-17,0
CN(C)c1ccc(CN(C(=O)COc2ccccc2)C2CCS(=O)(=O)C2)cc1 (stereo not drawn),10,-2,-3,8,27*,0
CC1C(=O)N2CCCc3cc(S(=O)(=O)NCc4ccccc4Cl)cc1c32 (stereo not drawn),6,-2,-3,11,-12,3
CC(C)(C)NC(=O)NC(=O)COC(=O)c1ccc(OC(F)(F)F)cc1,1,-7,-4,3,-2,0
CN(CC(=O)Nc1ccccc1C(=O)NC1CC1)Cc1ccco1,3,-2,-3,-12,-3,0
CCOC(=O)c1[nH]c2ccc(F)cc2c1NC(=O)Nc1ccccc1OC,5,-5,-10,10,-1,16*
Cc1cc(N2CCCC2)ccc1/C=C1\NC(=S)N(C)C1=O,-13,23*,18,-1,20,17*
O=C(OCc1nnc(-c2ccccc2)o1)c1cc(Cl)ccc1[N+](=O)[O-],5,-1,-4,-10,0,0
COC(=O)c1ccc(C2c3[nH]c4ccccc4c3C[C@H]3C(=O)N(C)CC(=O)N23)cc1 (stereo partly drawn),-2,0,12,-7,-16,2
O=C(N/N=C/c1cc2ccccc2nc1Cl)/C(=C/c1cccs1)NC(=O)c1ccccc1,-1,-1,3,-20,-8,3
SMILES,M1 PAM,CHRM1 agonist,M1 antag,CHO-K1 Ca PAM,CHO-K1 Ca antag,CHO-K1 Ca ag
CS(=O)(=O)Nc1ccc(C(=O)NCc2ccccn2)cc1,3,-3,-8,14,-8,0
COc1ccc(-n2c(SC)nc3sc4c(c3c2=O)CCN(C)C4)cc1,-2,-6,70*,5,0,0
CC(Oc1ccc(Br)cc1)C(=O)Nc1ccc(S(=O)(=O)NC2=NCCCCC2)cc1 (stereo not drawn),-8,29*,18,-12,-4,23*
O=C(CCc1ccc(O)c(O)c1)NNC(=S)Nc1ccc(Br)cc1Cl,7,-4,-7,9,6,0
CC1CCc2c(sc3ncnc(NS(=O)(=O)c4cccs4)c23)C1 (stereo not drawn),-1,-7,1,-8,13,-1
COc1ccccc1-n1c(=O)oc2ccc(Cl)cc2c1=O,4,2,0,8,-7,19*
CC(=O)NCc1ccc(C(=O)O)cc1,6,-1,-23,18,-12,1
Cc1ccc2c(c1)C(=O)C(=O)N2CCCOc1ccccc1C,10,0,-8,21,-19,3
CC1(C)Cc2c(sc(NC(=O)c3ccc(Br)o3)c2C#N)CO1,7,-1,-2,-8,25*,0
CC(=O)c1cccc(NC(=O)COC(=O)CCC(=O)c2cccs2)c1,4,-1,-3,6,-3,1
Cc1ccc(Nc2nc3ccccc3nc2Nc2c(C)n(C)n(-c3ccccc3)c2=O)cc1,9,-4,-6,12,1,0
O=C(O)c1cc(NC(=O)c2ccc3c(c2)C(=O)N(Cc2cccnc2)C3=O)cc(C(=O)O)c1,12,-1,-16,9,-12,1
COc1ccc(N(C)S(=O)(=O)c2cccc(C(=O)NCC(c3ccco3)N3CCCC3)c2)cc1 (stereo not drawn),-8,-6,4,12,-10,2
COC(=O)C1=C(C)NC2=C(C(=O)CCC2)C1c1ccc(-c2ccsc2C(=O)OC)o1 (stereo not drawn),-3,25*,6,-17,23,4
Cc1cc(C)c(NC(=O)C2CCCN2CCO)c(C)c1 (stereo not drawn),7,-5,-11,19,-13,1
NC(=O)C[N+]1(CC#CC(O)(c2ccccc2)c2ccccc2)CCCC1,-33,-13,92*,5,-8,0
O=Nc1c(O)[nH]c2ccc(Cl)cc12,6,-7,0,9,-1,0
CC(OC(=O)CCN=C1NS(=O)(=O)c2ccccc21)C(=O)Nc1ccc(F)c(F)c1F (stereo not drawn),21,0,-16,15,-6,0
Cc1ccc(/C=N/NC(=O)c2nnn(-c3nonc3N)c2-c2ccc3c(c2)OCO3)s1,1,25*,-1,19,-13,22*
